USP30 block – inhibitors of human USP30 deubiquitinase; purified USP30, Ub-rhodamine cleavage fluorescence; inhibition, % at 25 µM; hit rate 5.3% among 47,000
USP17 inh – blocks human USP17 ubiquitin-rhodamine cleavage | purified USP17, Ub-rhodamine cleavage fluorescence, 3 h | inhibition, % at 50 µM | hit rate 6.5% among 47,000
Target sequence (A8MUK1 whole entry, looked up): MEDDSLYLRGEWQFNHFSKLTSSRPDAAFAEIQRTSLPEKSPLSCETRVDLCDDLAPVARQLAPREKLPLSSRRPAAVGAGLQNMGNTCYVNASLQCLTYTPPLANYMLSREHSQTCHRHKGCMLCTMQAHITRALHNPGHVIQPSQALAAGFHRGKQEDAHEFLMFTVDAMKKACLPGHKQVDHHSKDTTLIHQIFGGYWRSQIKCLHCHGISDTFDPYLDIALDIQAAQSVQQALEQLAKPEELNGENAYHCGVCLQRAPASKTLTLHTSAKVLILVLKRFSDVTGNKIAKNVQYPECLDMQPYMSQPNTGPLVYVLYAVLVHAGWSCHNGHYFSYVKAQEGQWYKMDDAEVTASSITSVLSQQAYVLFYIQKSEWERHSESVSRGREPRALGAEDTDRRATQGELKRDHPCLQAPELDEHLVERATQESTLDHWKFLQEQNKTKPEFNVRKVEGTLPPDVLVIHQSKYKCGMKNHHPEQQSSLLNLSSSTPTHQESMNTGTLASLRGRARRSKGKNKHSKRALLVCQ
OTUD3 block – inhibitors of human OTUD3 deubiquitinase; Q5T2D3; purified OTUD3, Ub-rhodamine fluorescence, 2 h; inhibition, % at 25 µM; hit rate 0.7% among 47,000; AID 1645858
USP28 block – human USP28 deubiquitinase inhibition. purified USP28, Ub-rhodamine cleavage fluorescence, 30 min. AID 1645857. inhibition, % at 25 µM. hit rate 3% among 47,000
* marks the source's active call; other numbers are inactive results; i = inactive; . = no result given. An excerpt weighted towards active compounds, which were near 11% of everything screened. No stated cut-off is given here; in the data, active means inhibition above about 30%; inactive means the rest.

SMILES	USP30 block	USP17 inh	OTUD3 block	USP28 block
Cc1ccc(-n2c3c(c(=O)[nH]c2=O)CN(Cc2ccccc2)CN3)cc1	14	5	-57	4
O=C(Nc1cc(F)c2nc(N3CCOCC3)ccc2c1)c1ccc(Br)o1	-47	85*	-5	2
CN1CC2(COc3ccccc31)CN(C(=O)c1nccs1)CCO2 (centres undefined)	-8	-15	-7	-13
O=C1c2ccccc2S(=O)(=O)N1Cc1ccc2nonc2c1	15	9	16	37*
COc1cc(NC(=O)Cc2ccccc2)ccc1NC(=O)c1cc2ccccc2o1	41*	70*	11	22
Cc1ccc(NC(=O)c2cn(Cc3ccccc3)nc2-c2cccnc2)cc1	8	-4	-2	32*
COc1ccc2nc(N3C(=O)c4oc5ccccc5c(=O)c4C3c3ccc([N+](=O)[O-])cc3)sc2c1 (centres undefined)	-89	3	-25	-30
C=C[C@@]1(C)CC[C@@]2(C)[C@@H](CC[C@]3(C)C(C)=C(O)C(=O)C[C@H]23)C1	37*	43*	24	12
O=C(NCc1ccccn1)C1CCN(c2cncnc2N2CCCCC2)CC1	-29	-16	-11	41*
O=C(c1csc2c1CCCC2)N1CCN(C(c2ccccc2)c2ccccc2)CC1	31*	2	13	3
CCOc1ccc(-c2nc3c(cnn3-c3ccccc3)c(=O)[nH]2)cc1	-2	37*	1	-9
N#Cc1ccc(S(=O)(=O)c2c(C(=O)N3CCSCC3)cnc3ccc(F)cc23)cc1	-73	-7	16	-15
O=c1c2ccc(F)cc2ncn1Cc1csc(-c2ccccc2)n1	-118	30	-22	47*
CC(=O)c1ccccc1NC(=O)Cc1ccc(-c2ccccc2)cc1	-274	-12	-65	-12
COc1ccc(CNC(=O)CCC2=NS(=O)(=O)c3ccccc3N2)cc1	20	6	11	9
COc1ccc(NC(=O)COC(=O)C2CC(=O)N(c3ccc(F)cc3)C2)cc1 (centres undefined)	-2	-8	-6	3
Cc1nc(-c2ncc[nH]2)cc(C2CCCN(C(=O)c3cccnc3)C2)n1 (centres undefined)	-16	-26	-8	-9
Cc1ccc2c(c1)C(NC(=O)c1[nH]ncc1Cl)CC1(CCOCC1)O2 (centres undefined)	1	-16	0	0
Cc1cc(=O)n2c(n1)NC(N1CCC(Cc3ccccc3)CC1)=NC2c1cccnc1 (centres undefined)	22	-1	9	3
Cn1c(=O)c(C(=O)Nc2ccc(Br)cc2)nc2ccccc21	34*	12	7	13
O=C(COc1ccc(Cl)cc1)NCc1nnc(SCC(=O)N2CCc3ccccc32)o1	40*	24	9	3
COc1ccc(-c2cn3c4c(=O)n(C)c(=O)n(C)c4nc3n2CCc2ccccc2)cc1OC	21	6	4	3
Cc1noc(C2CN(C(=O)/C=C/c3ccc4c(c3)OCO4)C2)n1	33*	5	9	11
O=C(CCC(=O)c1ccc(F)cc1)Nc1ccccc1F	-3	-9	-4	2
N#Cc1ccccc1Cn1c(=O)n(Cc2ccc(C(=O)NC3CCCC3)cc2)c(=O)c2ccccc21	33*	16	17	17
SMILES	USP30 block	USP17 inh	OTUD3 block	USP28 block
Cc1cccc(CSC2=NS(=O)(=O)c3ccccc3N2)c1	8	5	0	14
Cc1nn(C)cc1C(C(=O)NC1CCCCC1)N(C(=O)CN1C(=O)c2ccccc2S1(=O)=O)c1ccc2c(c1)OCO2 (centres undefined)	.	56*	4	.
CCCCCc1cc(O)c2c(ccc3c(O)c4c(cc32)C(C)(C)c2cc(O)cc(O)c2C4=O)c1	-17	31*	4	10
COc1ccc(CNC(=O)c2ccccc2N2C(=O)N3CCc4c([nH]c5ccc(OC)cc45)[C@@]3(C)C2=O)cc1	18	45*	23	6
Cc1c(C(=O)Nc2ccc(Cl)cc2)nnn1-c1ccc(F)cc1	23	26	5	10
Cc1noc(-c2cccnc2-n2cnc(C(=O)Nc3ccc(C)c(C)c3)c2)n1	-16	-6	-7	-9
CC(C)CCn1c(=O)c2ccccc2n2c(CCC(=O)NCc3cccnc3)nnc12	19	10	11	3
CN(C)C(=O)[C@@H]1C[C@@H]2CN(C(=O)Nc3ccccc3)CCN2[C@@]12C(=O)Nc1ccccc12	9	5	4	-2
O=C1COc2ccccc2C/C=C/CC2(CCN(Cc3cccnc3)CC2)C(=O)NCCN1	-5	-2	-6	-14
COc1ccc(-n2ccn3c(CCC(=O)Nc4cccc(C)c4)nnc3c2=O)cc1	11	-5	5	-11
COc1ccc(C(=O)O)cc1S(=O)(=O)N(CCc1ccccc1)Cc1ccccc1	39*	13	15	20
Cn1c2ccccc2c(=O)c2c(=O)n(Cc3ccccc3)c(-c3ccco3)nc21	-21	59*	1	44*
Cc1ccc(S(=O)(=O)N2CC[C@@H]3CN(C(=O)c4ccccc4)[C@@H]3C2)cc1	35*	11	21	12
C[C@]12C(=O)N(C3CC3)CC(=O)N1CC(c1ccc(Cl)cc1)c1c2[nH]c2ccccc12 (some centres undefined)	8	10	4	19
CNc1nc(C2CCCCN2C(=O)Cc2ccc(F)cc2)nc2c1CCNC2 (centres undefined)	-95	-11	-19	-16
COc1cc(CO)cc2c1C(=O)c1c(O)cc(O)cc1C2=O	29	8	0	6
COc1ccccc1NC(=O)N1CCC2(CC1)NC(=O)N(CCc1ccccc1)C2=O	13	3	7	15
O=C(CCc1nnc2n(Cc3ccccc3)c(=O)c3ccccc3n12)NCc1cccnc1	38*	18	4	9
COc1ccccc1C(=O)N1CCC(S(=O)(=O)c2ccc(-c3ccco3)cc2)CC1	27	56*	16	26
COc1ccc(N(C(=O)CCCC(=O)Nc2ccccn2)C(C(=O)NC2CCCCC2)c2ccc(Cl)cc2)cc1 (centres undefined)	37*	33*	13	13
Cc1cc(=O)oc2cc(OCC(=O)NCc3ccncc3)ccc12	10	5	-4	-1
O=C(Cn1ncc2ccccc21)Nc1ccc(Br)cn1	-21	5	14	39*
Cn1cc2c(n1)C(C(=O)NCCc1ccc(F)cc1)CNC2 (centres undefined)	-16	-7	-1	-9
CN1CCn2cc(S(=O)(=O)Nc3ccc(F)cc3)cc2C1=O	-8	1	0	-4
Cc1ccsc1CNS(=O)(=O)c1ccc2c(c1)CCO2	11	0	1	10
SMILES	USP30 block	USP17 inh	OTUD3 block	USP28 block
CCOc1c(C)cc(S(=O)(=O)Nc2ccc3c(c2)N(C(C)=O)CC3)cc1C	.	68*	-7	.
Nc1ncnc(N2CC(=O)N(CCc3ccccc3)C(=O)C2)c1[N+](=O)[O-]	i	-155	-162	-221
Cc1nc(-c2cccc(NC(=O)c3ccccc3F)c2)no1	0	2	-1	21
Cc1ccc(Cn2nnc(-c3ccccc3Cl)n2)cc1	16	15	12	64*
Cc1cc(C)n2ncc(C(=O)NC(C)CCc3ccccc3)c2n1 (centres undefined)	8	-1	3	7
O=C(COC(=O)c1ccc2c(=O)n3c(nc2c1)CCCCC3)c1ccc2c(c1)OCCO2	-2	-6	-3	19
